Assay outcomes: PubChem, National Center for Advancing Translational Sciences (NCATS)
POLI inh: DNA polymerase iota (human) inhibition; Q9UNA4; Pol iota fluorescent replication assay, 10 min; Potency, µM (top dose mostly 115 µM), for inactives: at the highest dose activity, negative = inhibition, actives largely listed as inhibitors; actives 1% (n = 390,000); AID 588590; also: potency is read from the fitted curve at half-maximal effect
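Fluorescent replication assay read twice, at 0 min and 10 min after adding 50 nM (final) substrate. Enzyme (10 nM) and compounds were first incubated 15 min at room temperature; enzyme-free buffer wells were negative controls.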
Pol eta inh-1: DNA polymerase eta (human) inhibition | recombinant Pol eta, fluorescent DNA replication assay | AID 588591 | Q9Y253 | Potency, µM (titrated, usually from 114 µM), inactives show at the top dose activity change, negative = inhibition, usual class: inhibitors | actives 1.2% (n = 390,000); also: potency is read from the fitted curve at half-maximal effect; % is scaled to controls: 0 for no effect and ±100 for the full control effect
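Pol eta (10 nM) was preincubated with compounds for 15 min at room temperature, after which fluorescent replication substrate (50 nM final) was added to start the reaction. Fluorescence was read kinetically at 0 and 10 min.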
FEN1 inh: human FEN1 inhibition. actives 0.35% (n = 390,000). Recombinant FEN1 flap cleavage, fluorescence, 15 min. Potency, µM (series often up to 114 µM), without a hit: at the top dose activity change, negative = inhibition, actives largely listed as inhibitors; also: potency is read from the fitted curve at half-maximal effect; % is scaled to controls: 0 for no effect and ±100 for the full control effect; nearly all actives have a fitted effect of over 65% in size
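In this screen, 50 nM flap DNA substrate was added to 10 nM FEN1 pretreated with compound for 15 min at room temperature; cleavage was followed with reads at 0 and 15 min, and Hill fitting gave concentration–response parameters.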
WRN helicase inh: blocks human WRN helicase | Q14191 | WRN helicase unwinding, fluorescent forked duplex, kinetic | Potency, µM (highest dose often 114 µM), without a hit: top-dose activity change, negative = inhibition, most hits filed as inhibitors | actives 0.46% (n = 360,000); also: potency is read from the fitted curve at half-maximal effect; % is scaled to controls: 0 for no effect and ±100 for the full control effect; nearly all actives have a fitted effect of over 55% in size
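Primary qHTS, 1536-well format. 20 nM WRN + compound, 15 min RT; start with 100 nM forked fluorophore/quencher duplex, 2 mM ATP (final); kinetic read ex 525/em 598 nm.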
POLB inh: DNA polymerase beta (human) inhibition; P06746; Pol beta primer extension/strand displacement, fluorescence kinetic; Potency, µM (highest dose often 114 µM), without a hit: at the highest dose activity change, negative = inhibition, most hits filed as inhibitors; actives 1.3% (n = 340,000); AID 485314; also: potency is read from the fitted curve at half-maximal effect; % is scaled to controls: 0 for no effect and ±100 for the full control effect
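Pol beta (10 nM) and compounds were preincubated 15 min at room temperature, then 50 nM substrate (final) started primer extension/strand displacement. Reads were taken at 0 and 10 min; concentration-response data were fitted to a four-parameter Hill equation.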
Pol kappa inh: DNA polymerase kappa (human) inhibition; Q9UBT6; purified Pol kappa, fluorescent DNA synthesis assay, 10 min; Potency, µM (doses to about 107 µM), inactives show at the highest dose activity, negative = inhibition, most hits filed as inhibitors; AID 588579; actives 0.53% (n = 400,000); also: potency is read from the fitted curve at half-maximal effect; % is scaled to controls: 0 for no effect and ±100 for the full control effect
Target sequence (Q9UBT6 whole entry, looked up): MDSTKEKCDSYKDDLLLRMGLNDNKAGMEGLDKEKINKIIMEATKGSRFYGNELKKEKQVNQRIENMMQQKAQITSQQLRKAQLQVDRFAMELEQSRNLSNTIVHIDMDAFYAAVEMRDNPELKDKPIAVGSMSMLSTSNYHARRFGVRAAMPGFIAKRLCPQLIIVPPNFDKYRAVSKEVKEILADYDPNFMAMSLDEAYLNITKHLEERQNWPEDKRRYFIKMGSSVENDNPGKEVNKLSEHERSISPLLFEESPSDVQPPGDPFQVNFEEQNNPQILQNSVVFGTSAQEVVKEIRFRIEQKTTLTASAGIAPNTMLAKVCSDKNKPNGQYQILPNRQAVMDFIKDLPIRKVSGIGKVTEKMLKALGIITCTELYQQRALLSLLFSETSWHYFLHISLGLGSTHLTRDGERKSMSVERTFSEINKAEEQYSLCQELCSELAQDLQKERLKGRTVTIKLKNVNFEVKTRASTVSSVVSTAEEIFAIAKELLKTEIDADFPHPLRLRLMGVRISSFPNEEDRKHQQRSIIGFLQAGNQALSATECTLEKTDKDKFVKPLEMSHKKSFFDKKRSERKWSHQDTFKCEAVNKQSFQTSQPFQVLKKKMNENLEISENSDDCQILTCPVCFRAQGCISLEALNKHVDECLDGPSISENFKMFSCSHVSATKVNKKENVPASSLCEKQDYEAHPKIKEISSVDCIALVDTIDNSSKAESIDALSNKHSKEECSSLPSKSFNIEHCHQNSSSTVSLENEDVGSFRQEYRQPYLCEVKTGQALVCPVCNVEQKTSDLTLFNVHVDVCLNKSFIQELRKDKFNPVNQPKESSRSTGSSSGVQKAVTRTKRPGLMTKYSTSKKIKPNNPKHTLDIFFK
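First, compounds were pin-transferred onto 10 nM Pol kappa. After 15 min at room temperature, substrate was added to 50 nM final. Fluorescence was then measured kinetically at 0 and 10 min.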
GALK confirm: galactokinase (human) inhibition, confirmation; shares compounds with Pol eta inh-1; purified GALK, Kinase-Glo ATP depletion luminescence; Potency, µM (series often up to 115 µM), for inactives: at the highest dose activity, negative = inhibition, actives largely listed as inhibitors; actives 70% (n = 150)
GALK redox cs: counter-screen for GALK inhibitors: redox cycling H2O2 generation; shares compounds with Pol eta inh-1; Phenol red-HRP H2O2 redox cycling, absorbance 600 nm; Potency, µM (top dose mostly 115 µM), inactives show at the top dose activity change, negative = H2O2 signal, hits mostly inhibitors; actives 40% (n = 150); AID 2035
HEK293 viability: counter-screen for GALK inhibitors: HEK293 cell cytotoxicity; HEK-293 viability, ATP luminescence (CellTiter-Glo), 24/48 h; Potency, µM (highest dose often 46.1 µM), for inactives: at the top dose activity change, negative = cytotoxicity, hits mostly inhibitors; actives 10% (n = 170); shares compounds with Pol eta inh-1; AID 2547; also: potency is read from the fitted curve at half-maximal effect; % is scaled to controls: 0 for no effect and ±100 for the full control effect
Pol eta inh-2: Pol eta (human) inhibition, cherry-pick confirmation; Pol eta primer extension, TAMRA/BHQ fluorescence, 10 min; shares compounds with Pol eta inh-1; actives 64% (n = 2,600); Potency, µM, usual class: inhibitors; also: potency is read from the fitted curve at half-maximal effect
* marks the source's active call; other numbers are inactive results; u = inconclusive; x = not tested or not shown; [ ] = another dose, or the depositor's remark. Sampled rows, rich in hits. Any-hit rate of the full collection: about 2.4%. Calls follow the shape of the dose curve; as a rule, active = well fitted curve in the direction sought with a large enough effect; inconclusive = small, poorly fitted or top-dose-only effect, or another doubt; inactive = no such curve, though single readings can be large; an effect the other way counts as inactive or inconclusive.

SMILES | POLI inh | Pol eta inh-1 | FEN1 inh | WRN helicase inh | POLB inh | Pol kappa inh | Pol eta inh-2 | others
N#Cc1cc(C(=O)c2cc(F)ccc2O)cn(-c2nccs2)c1=O | u | 28.2µM* | u | u | 17.8µM* | u | u
CC(C)(C)C(=O)Cn1ncc(Cl)c(Cl)c1=O | 11.6% | -3.6% | 18.5% | -2.9% | -1.6% | -20.1% | x
CCOc1cc(CO)cc(Br)c1OCC(=O)O | u | 15.8µM* | -2.0% | u | x | -34.4% | 84.9*
O=C1/C(=C\c2cccc([N+](=O)[O-])c2O)SC(=S)N1Cc1ccccc1 | u | 79.4µM* | u | u | 35.5µM* | -31.6% | u
Cc1ccc2nc(-c3ccc(O)c(O)c3)cn2c1 | 50.1µM* | 22.4µM* | -28.7% | -4.6%[11.6 µM] | 3.98µM* | u | u
COc1ccc2c(c1)C(=O)[C@H](O)[C@@H](c1ccc(OC)c(Br)c1)O2 | 43.3% | -16.2% | -10.4% | 9.4% | -0.2% | -16.6% | x
O=c1cc(-c2ccc([N+](=O)[O-])cc2)nc2cc(-c3ccc(F)cc3)[nH]n12 | u | 20µM* | -1.1% | u | -0.6% | -15.9% | 67.5*
COc1ccc2oc(C(=O)Nc3ccc(N4CCOCC4)cc3)c(C)c2c1 | u | 12.6µM* | -4.5% | u | x | u | 37.9*
CC1=NN(c2ccccc2)C(=O)/C1=C\c1sccc1C | u | -4.2% | u | -9.0% | -1.0% | 0.3% | x
COc1ccccc1/C=C1/C(=O)N(c2ccccc2)N=C1C | u | 13.3% | u | -7.8% | 1.2% | -6.4% | x
COc1cc2c(C(=O)N3CCN(c4cc(Cl)ccc4C)CC3)cn(CC(C)C)c(=O)c2cc1OC | u | -1.9% | -7.4% | x | 13.8% | 0.3% | x
COc1cc(/C=N/NC(=O)CSc2cc(C)c(Br)cc2C)ccc1O | 3.0% | u | -18.2% | -8.9% | 1.5% | -9.6% | x
Cc1ccc(-c2cc(C(=O)N/N=C/c3ccoc3)c3ccccc3n2)cc1 | -11.0% | -14.7% | 9.6% | -4.7% | 16.8% | 14.2% | x
CC(=O)c1ccc(S(=O)(=O)Oc2ccc(C(=O)O)cc2Cl)cc1 | u | u | 6.4% | -28.3% | x | -23.1% | x
Cc1cc(C)cc(NC(=O)CSc2ccc(-c3ccco3)nn2)c1 | 42.6% | -8.8% | -2.9% | -15.7% | -15.4% | -6.5% | x
CCC(=O)N1CCc2cc(Br)cc(S(=O)(=O)CCC(=O)N(C)c3cccc(C)c3)c21 | 6.6% | 35.5µM* | -1.9% | x | 44.7µM* | -29.6% | 84.9*
COCCNC(=O)c1ccc2c(c1)nc(C)n2-c1cccc(Cl)c1 | 21.5% | -15.2% | -1.3% | -0.9% | -14.0% | 14.5% | x
O=C1/C(=C/c2ccco2)CCc2ccccc21 | 29.7% | -20.7% | -0.4% | -0.5% | u | -5.5% | x
